Test systems include SK-MEL-2 melanoma; EKVX NSCLC; SN12C renal; UO-31 renal; TK-10 renal; ACHN renal; CAKI-1 renal; A498 renal; CCRF-CEM leukemia; MOLT-4 leukemia; RPMI-8226 leukemia; OVCAR-8 ovarian; OVCAR-5 ovarian; OVCAR-4 ovarian; SK-OV-3 ovarian; IGROV1 ovarian; OVCAR-3 ovarian; HS 578T breast; NCI/ADR-RES ovarian.
Common to all, as to test: NCI-60 one-dose screen, 48 h (100 = growth as untreated, 0 = no growth, -100 = all killed)
What all share (conditions): 10 µM unless noted

The panel holds about 83,000 compounds, 20% with a hit somewhere; the sample as a whole holds those more often.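 Assay: single dose, 48 h. Readout: percent growth (0 = no net growth; negative = cell death). Active: <10.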 Unmarked numbers belong to inactive results. The source made the active and inactive calls.

The source of these data is PubChem BioAssay (NCI).

Turning to `NC[C@H](O)c1ccc(O)c(O)c1`, the growth is 110% with SK-MEL-2 melanoma; 113% in the assay on EKVX NSCLC; 85.4% in the assay with SN12C renal; 103% in the assay on UO-31 renal; 97.7% with TK-10 renal; 90.1% with ACHN renal. Besides, the growth is 109% in the assay on CAKI-1 renal; 112% in the assay on A498 renal; -46.2% (active) in the assay with CCRF-CEM leukemia; 115% with MOLT-4 leukemia; 104% with RPMI-8226 leukemia; 96.3% with OVCAR-8 ovarian. The growth with OVCAR-5 ovarian was 84.4%; with OVCAR-4 ovarian, 123%; in the assay on SK-OV-3 ovarian it was 102%; with IGROV1 ovarian, 118%; in the assay on OVCAR-3 ovarian, 108%; in the assay with HS 578T breast, 113%. The growth in the assay with NCI/ADR-RES ovarian is 92.1%.

Consider `Cc1nn(-c2ccccc2)c(Oc2ccc(Cl)cc2)c1/C=N\N=c1/sc2ccccc2n1C`, for which the growth is 78.1% in the assay on SK-MEL-2 melanoma; 85.5% in the assay on EKVX NSCLC; 88.4% in the assay on SN12C renal; 62.1% with UO-31 renal; 117% in the assay with TK-10 renal; 93.9% in the assay with ACHN renal. Further, the growth was 81.3% in the assay with CAKI-1 renal; 92.2% with A498 renal; 86.8% with CCRF-CEM leukemia; 74.1% with MOLT-4 leukemia; 77.4% in the assay on RPMI-8226 leukemia; 89.1% in the assay with OVCAR-8 ovarian. Moreover, the growth was 106% in the assay with OVCAR-5 ovarian; 106% in the assay with OVCAR-4 ovarian; 74.2% in the assay with SK-OV-3 ovarian; 84.7% in the assay on IGROV1 ovarian; 101% in the assay with OVCAR-3 ovarian; 78.8% in the assay on HS 578T breast. The growth in the assay on NCI/ADR-RES ovarian is 98.1%.

As for `Cc1cc(C(=O)c2ccccc2)c(C)c2c1[nH]c1ccc(Cl)cc12`, the growth in the assay with SK-MEL-2 melanoma was 52.1%; with EKVX NSCLC it was 42.8%; with SN12C renal it was 22.1%; in the assay with UO-31 renal, 25%; in the assay on TK-10 renal, 93.7%; in the assay on ACHN renal it was 24.8%. In addition, the growth in the assay with CAKI-1 renal is 24.7%; with A498 renal it was -11.8% (active); with CCRF-CEM leukemia, 8.5% (active); in the assay with MOLT-4 leukemia, 15.9%; with RPMI-8226 leukemia, -0.677% (active); in the assay with OVCAR-8 ovarian, 21.9%. Moreover, the growth in the assay with OVCAR-5 ovarian was 43.5%; in the assay with OVCAR-4 ovarian it was 43.5%; in the assay on SK-OV-3 ovarian, 38%; with IGROV1 ovarian, 19.1%; in the assay on OVCAR-3 ovarian, -51% (active); in the assay with HS 578T breast, 33.2%. Also, the growth in the assay on NCI/ADR-RES ovarian was 7.25% (active).

Take `Cn1ccc2c(c1=O)C(=O)c1nccc3c1c-2nc1ccccc13`: the growth was 98.1% with SK-MEL-2 melanoma; 86.9% in the assay on EKVX NSCLC; 66.8% with SN12C renal; 46.2% in the assay with UO-31 renal; 1.92% (active) with TK-10 renal; 21.3% with ACHN renal. In addition, the growth with CAKI-1 renal is 61%; in the assay on A498 renal it was 87.6%; with CCRF-CEM leukemia, -12.8% (active); in the assay with MOLT-4 leukemia, 34.5%; in the assay with RPMI-8226 leukemia it was -29% (active); in the assay on OVCAR-8 ovarian it was -58.5% (active). Moreover, the growth in the assay with OVCAR-5 ovarian was 69%; in the assay on OVCAR-4 ovarian, -44.9% (active); in the assay on SK-OV-3 ovarian, 92.3%; with IGROV1 ovarian, 44.6%; with OVCAR-3 ovarian, -96.3% (active); with HS 578T breast, 96.8%. Besides, the growth in the assay on NCI/ADR-RES ovarian was 41%.

On to `COc1ccc(-c2cc(-c3cc(OC)c(OC)c(OC)c3)c(C#N)c(N3CCOCC3)n2)cc1O`, for which the growth in the assay on SK-MEL-2 melanoma is 68.2%; in the assay on EKVX NSCLC, 59.8%; in the assay on SN12C renal it was 60.1%; in the assay on UO-31 renal, 56.8%; in the assay on TK-10 renal it was 73.3%; with ACHN renal it was 66.7%. Further, the growth in the assay on CAKI-1 renal was 51.5%; in the assay with A498 renal, 74.8%; in the assay with CCRF-CEM leukemia it was 42.8%; in the assay with MOLT-4 leukemia, 55.4%; with RPMI-8226 leukemia, -23.8% (active); in the assay on OVCAR-8 ovarian, 56.3%. For the same compound, the growth was 20.5% in the assay with OVCAR-5 ovarian; 89.6% in the assay with OVCAR-4 ovarian; 81.2% in the assay with SK-OV-3 ovarian; 59.3% in the assay with IGROV1 ovarian; 27.4% in the assay on OVCAR-3 ovarian; 41.7% with HS 578T breast. For the same compound, in the assay with NCI/ADR-RES ovarian, the growth was -51.5% (active).

Regarding `C#Cc1cccc(NC(=O)c2ccc(NC(=O)CCl)cc2)c1`, the growth in the assay on SK-MEL-2 melanoma was 31.3% [8.25 µM]; in the assay on EKVX NSCLC, 104% [8.25 µM]; in the assay with SN12C renal, -78.4% [8.25 µM] (active); in the assay on UO-31 renal it was -99.2% [8.25 µM] (active); in the assay on TK-10 renal, -63.2% [8.25 µM] (active); in the assay on ACHN renal it was -98.2% [8.25 µM] (active). The growth in the assay on CAKI-1 renal was 9.54% [8.25 µM] (active); with A498 renal, 65% [8.25 µM]; in the assay with CCRF-CEM leukemia, 12.1% [8.25 µM]; in the assay with MOLT-4 leukemia it was 14% [8.25 µM]; in the assay on RPMI-8226 leukemia, 2.29% [8.25 µM] (active); in the assay with OVCAR-8 ovarian, -13.8% [8.25 µM] (active). Besides, the growth is 40% [8.25 µM] with OVCAR-5 ovarian; 17.1% [8.25 µM] in the assay with OVCAR-4 ovarian; 77.3% [8.25 µM] with SK-OV-3 ovarian; -55.5% [8.25 µM] (active) in the assay with IGROV1 ovarian; -85.8% [8.25 µM] (active) in the assay on OVCAR-3 ovarian; 38.2% [8.25 µM] in the assay with HS 578T breast. The growth in the assay with NCI/ADR-RES ovarian was 11.1% [8.25 µM].

For `COc1ccc2[nH]c(O)c(C(=Nc3ccc(N(C)C(=O)CN4CCN(C)CC4)cc3)c3ccccc3)c2c1`, the growth is 33.2% in the assay on SK-MEL-2 melanoma; 52.3% in the assay with EKVX NSCLC; 20% in the assay with SN12C renal; 18.8% in the assay on UO-31 renal; 51.8% in the assay on TK-10 renal; 25.3% with ACHN renal. Moreover, the growth with CAKI-1 renal is 24.6%; in the assay with A498 renal it was -11.3% (active); in the assay with CCRF-CEM leukemia, 23.2%; with MOLT-4 leukemia, 14.6%; in the assay on RPMI-8226 leukemia it was 38.8%; in the assay with OVCAR-8 ovarian, 43.9%. The growth with OVCAR-5 ovarian was 49.2%; with OVCAR-4 ovarian it was 47.1%; in the assay with SK-OV-3 ovarian, 5.77% (active); with IGROV1 ovarian it was 22.5%; in the assay with OVCAR-3 ovarian, 75.9%; in the assay with HS 578T breast it was -16.8% (active). Further, the growth in the assay with NCI/ADR-RES ovarian was 82.2%.
